Results reported in PubChem BioAssay (NCI).
“And” between values parts separate entries of the source, which are not always exact repeats. Identical values can stand only once. Compounds without any hit were thinned out: in the full panel of roughly 79,000, 15% have a hit. Values without a mark were called inactive. The source made the active and inactive calls. Rule as the data show it: active = growth inhibition above about 70%; inactive = the rest.

Legend:
[1] = NCI Yeast Anticancer Drug Screen. Data for the rad50 strain (AID 155);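 also: 0% = growth of vehicle-only cultures of the same strain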; conditions: S. cerevisiae rad50 strain growth inhibition, hits give high values
Summary of the method: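 Readout: growth inhibition relative to vehicle-treated cultures. Compound exposure was carried out in a genetically defined yeast strain deficient in DNA damage repair.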

[2] = NCI Yeast Anticancer Drug Screen. Data for the mec2-1 strain (AID 157); conditions: S. cerevisiae mec2-1 strain, hits give high values
Summary of the method: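 Test agents were screened against the mec2-1 yeast strain, with defined DNA repair or cell cycle alteration. Growth was scored as inhibition against vehicle-only controls.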

[3] = NCI Yeast Anticancer Drug Screen. Data for the sgs1 mgt1 strain (AID 161);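 also: 0% = growth of cultures given vehicle only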; conditions: S. cerevisiae sgs1 mgt1 strain, hits give high values
Summary of the method: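 Genetically altered yeast, compound exposure, growth inhibition relative to vehicle.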

[4] = NCI Yeast Anticancer Drug Screen. Data for the cln2 rad14 strain (AID 165);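 also: 0% = growth equal to vehicle treated cultures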; conditions: S. cerevisiae cln2 rad14 strain, hits give high values
Summary of the method: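 Growth of compound-exposed yeast (cln2 rad14 genotype) measured and expressed as inhibition relative to vehicle.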

[5] = NCI Yeast Anticancer Drug Screen. Data for the mlh1 rad18 strain (AID 175); conditions: S. cerevisiae mlh1 rad18 strain growth inhibition, hits give high values
Summary of the method: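 In this whole-cell yeast screen, a strain with altered DNA damage repair is challenged with compound, and its growth is measured against matched vehicle-treated controls.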

[6] = NCI Yeast Anticancer Drug Screen. Data for the bub3 strain (AID 167); conditions: S. cerevisiae bub3 mutant strain, hits give high values
Summary of the method: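 Readout: yeast growth inhibition, expressed relative to vehicle-only wells. The test organism is a mutant strain from a panel with lesions in DNA repair or checkpoint genes.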

[7] = at 5.0 µM (retest, dose inferred, filed as 0.5)
[8] = at 50.0 µM (retest, dose inferred, filed as 5.0)

| Structure (SMILES) | growth inhibition [1, 7] | growth inhibition [1, 8] | growth inhibition ([1]; at 50.0 µM) | growth inhibition [2, 7] | growth inhibition [2, 8] | growth inhibition ([2]; at 50.0 µM) | growth inhibition [3, 7] | growth inhibition [3, 8] | growth inhibition ([3]; at 50.0 µM) | growth inhibition [4, 7] | growth inhibition [4, 8] | growth inhibition ([4]; at 50.0 µM) | growth inhibition [5, 7] | growth inhibition [5, 8] | growth inhibition ([5]; at 50.0 µM) | growth inhibition [6, 7] | growth inhibition [6, 8] | growth inhibition ([6]; at 50.0 µM) |
| --- | --- | --- | --- | --- | --- | --- | --- | --- | --- | --- | --- | --- | --- | --- | --- | --- | --- | --- |
| CCC[CH2][Ge]([CH2]CCC)([CH2]CCC)[O]C(C)=O | 2% | 9% | 54.1% | 0% | 19% | 27.3% | 4% | 21% | 61.8% | 1% | -1% | 70.8% (active) | 2% | 11% | 52.8% | – | – | – |
| Cc1cc(C)nc(/C=C/c2ccc(/C=C/c3cc(C)cc(C)n3)cc2)c1 | -20% | -4% | – | -8% | 4% | 2.65% | 7% | -1% | 11.9% | -4% | -11% | -19.6% | -11% | 3% | 5.5% | -7% | -11% | 0.4% |
| COc1cc(/C=C(/C)C[N+](=O)[O-])ccc1O | – | – | – | 23% | 99% (active) | 99.8% (active) | 15% | 93% (active) | 99.8% (active) | 13% | 99% (active) | 98.8% (active) | 25% | 99% (active) | 99.5% (active) | 36% | 99% (active) | 98.8% (active) |
| CCC(=O)Sc1ccccc1C(=O)Nc1ccc(Cl)cc1 | – | – | – | 28% | 64% | 92.9% (active) | 12% | 47% | 52.4% | 23% | 62% | 53.1% | 29% | 65% | 85.2% (active) | 22% | 74% (active) | 56.4% |
| CCOC(=O)c1[nH]n(-c2ccccc2)c(=O)c1/C=N/C(=S)Nc1ccccc1OC | -7% | -3% | 0.4% | – | – | – | -5% | -3% | -18.1% | -23% | -12% | 44.6% | -2% | 1% | -16.2% | 0% | -9% | 10.1% |
| Oc1c(Br)cc(Cl)cc1C(c1cc(Cl)cc(Br)c1O)C(Cl)(Cl)Cl | – | – | – | 2% | 99% (active) | 98.2% (active) | 3% | 99% (active) | 97.8% (active) | -5% | 98% (active) | 97.2% (active) | 5% | 98% (active) | 90.8% (active) | -1% | 98% (active) | 97.1% (active) |
| N#Cc1c(Cl)nc2ccccc2c1N=[N+]=[N-] | -1% | 12% | 50.6% | – | – | – | – | – | – | 6% | 8% | 50.5% | -18% | 8% | 58.2% | -8% | -15% | 14.8% |
| O=C1OC(=O)C2C3CCC(C3=C3CCCCC3)C12 (stereo not drawn) | -2% | 93% (active) | 35% | – | – | – | -1% | 58% | 40% | 5% | 96% (active) | -8.55% | -1% | 93% (active) | 36.8% | 5% | 95% (active) | 10.8% |
| O=C(Nc1ccc(S(=O)(=O)NC2CCCCC2)cc1)OCc1ccccc1 | 91% (active) | 17% | 57% | 99% (active) | 26% | 9.85% | – | – | – | 28% | -10% | 30.7% | 91% (active) | 30% | 54.6% | 99% (active) | 43% | 28.4% |
| CCN(CC)CCCC(Nc1c2ccc(Cl)cc2nc2ccc(OC)cc12)c1cccs1 (stereo not drawn) | – | – | – | 91% (active) | 72% (active) | 35.2% | 92% (active) | 75% (active) | 65.9% | 87% (active) | 62% | 74.8% (active) | 91% (active) | 72% (active) | 62.5% | 90% (active) | 68% | 68.9% |
| Nc1ncnc2c1ncn2C1OC(CO)C(O)C1O (stereo not drawn) | – | – | -12.3% and 53.1% and 0.85% | – | – | -10.9% and 11.8% and -9.1% | – | – | -1.8% and 43.4% and 5.55% | – | – | 14.6% and -0.75% and -5.05% | – | – | -23.1% and 27.6% and 19.4% | – | – | 4.6% and 18.7% and 26.4% |
| CCOC(C)c1ccccc1 (stereo not drawn) | 39% | 90% (active) | -37% | – | – | – | 16% | 62% | 30.8% | 10% | 59% | -16.9% | 64% | 99% (active) | -0.2% | 19% | 99% (active) | -0.8% |
| COc1cc(/C=C/C(C)=O)ccc1O | – | – | 18.1% and 35.2% and 5.45% | – | – | -10.4% and 9.95% and -15.9% | – | – | -6.5% and 21.9% and -16.1% | – | – | -17.4% and -22.3% and -1.45% | – | – | -4.85% and 23.2% and -20.9% | – | – | 1.7% and 3.35% and 4.4% |
| O=C(CSC1=NNC2(C(=O)N1)c1ccccc1-c1ccccc12)NC(=S)Nc1ccccc1 | – | – | – | -15% | 90% (active) | 97% (active) | -7% | 96% (active) | 98% (active) | -8% | 86% (active) | 96.4% (active) | -24% | 95% (active) | 97% (active) | -16% | 94% (active) | 97.5% (active) |
| CN(Cc1ccccc1)c1nc(=[N+](C)C)ss1 | 5% | -1% | 4.35% | – | – | – | 11% | 8% | 26.3% | 17% | 15% | -30.9% | 10% | 16% | 33.4% | 14% | 11% | 12.2% |
| O=C1CCCC/C1=C(\Br)I | 35% | 99% (active) | 89.1% (active) | – | – | – | 28% | 100% (active) | 91.2% (active) | 19% | 93% (active) | 91.4% (active) | 31% | 99% (active) | 93% (active) | 45% | 100% (active) | 89.1% (active) |
| N[C@H](C(=O)O)[C@@H]1CC(Cl)=NO1 | 63% | 97% (active) | 83.7% (active) | – | – | – | 59% | 96% (active) | 84.5% (active) | 68% | 96% (active) | 85.2% (active) | 86% (active) | 97% (active) | 84.8% (active) | 68% | 97% (active) | 88.5% (active) |
| COC(OC)(c1ccccc1)C(I)I | 100% (active) | 100% (active) | 99% (active) | 100% (active) | 100% (active) | 99.4% (active) | – | – | – | 100% (active) | 99% (active) | 99.5% (active) | 100% (active) | 99% (active) | 99.5% (active) | 100% (active) | 100% (active) | 99.3% (active) |
| O=C(CNC(=O)c1ccccc1)NNc1ccccc1 | – | – | – | 4% | 65% | 71.2% (active) | 8% | 67% | 32.8% | 3% | 68% | 48.8% | 30% | 93% (active) | 86.9% (active) | 7% | 89% (active) | 32.5% |
| CC(C(=O)O)c1c(-c2ccccc2)ccc2ccccc12 (stereo not drawn) | – | – | – | 22% | 4% | 51.1% | 2% | 32% | 51.5% | – | – | – | 5% | 24% | 63.6% | 6% | 14% | 38.9% |
| CC1=CC(O)C2CC1C2(C)C (stereo not drawn) | – | – | 12.1% and 3.35% and 3.95% | – | – | -24.1% and -1.15% and -0.85% | – | – | – | – | – | 3.25% and -9% and -2.6% | – | – | -8.1% and 0.55% and 8.15% | – | – | -6.5% and -10.9% and 2.05% |
| COc1ccc(C(=O)Oc2c(Br)cc(Br)cc2Br)cc1 | 4% | -3% | 14.2% | – | – | – | 8% | 10% | 1.9% | -1% | -30% | -6.5% | 1% | 2% | 7.75% | 7% | 5% | 87.8% (active) |
| CCCc1cc(=O)oc2c3c(c4c(c12)OC(C)(C)C=C4)O[C@@H](C)[C@H](C)[C@H]3O | -1% | 91% (active) | 96.7% (active) | – | – | – | 11% | 95% (active) | 51.8% | 2% | 93% (active) | 92.4% (active) | 1% | 93% (active) | 95.1% (active) | -2% | 94% (active) | 96.5% (active) |
